Source: PubChem BioAssay
Many of the other results were omitted from the sample, so hits are more common in it than they were.
VACV Venus inh: vaccinia inhibition (Venus reporter) | Vaccinia virus Venus reporter expression, fluorescence | Potency, µM (titrated, usually from 36.5 µM), without a hit: top-dose activity change, negative = inhibition, usual class: inhibitors | 330,000 compounds, 0.46% hits | AID 720580; calls by dose curve; tested in A549 cells; also: potency is read from the fitted curve at half-maximal effect; % is scaled to controls: 0 for no effect and ±100 for the full control effect; nearly all actives have a fitted effect of over 30% in size
VACV mCherry inh: vaccinia inhibition (mCherry reporter). Vaccinia virus mCherry reporter infection, fluorescence. 310,000 compounds, 0.63% hits. AID 720579. Potency, µM (top dose mostly 36.5 µM), for inactives: at the top dose activity change, negative = inhibition, usual class: inhibitors; calls by dose curve; tested in A549 cells; also: potency is read from the fitted curve at half-maximal effect; % is scaled to controls: 0 for no effect and ±100 for the full control effect; nearly all actives have a fitted effect of over 35% in size
LASV entry inh: blocks Lassa virus binding to or entry into cells; Lassa virus pseudotype entry inhibition, cell reporter; Potency, µM (series often up to 37.9 µM), without a hit: at the top dose activity change, negative = inhibition, actives largely listed as inhibitors; 300,000 compounds, 1.2% hits; calls by dose curve; tested in HEK293 cells; also: potency is read from the fitted curve at half-maximal effect; % is scaled to controls: 0 for no effect and ±100 for the full control effect; nearly all actives have a fitted effect of over 50% in size
Marburg entry inh: blocks Marburg virus binding to or entry into cells | Marburg virus pseudotyped entry inhibition, cell reporter | Potency, µM (titrated, usually from 37.8 µM), inactives show at the highest dose activity change, negative = inhibition, usual class: inhibitors | 300,000 compounds, 1.8% hits; calls by dose curve; tested in HEK293 cells; also: potency is read from the fitted curve at half-maximal effect; % is scaled to controls: 0 for no effect and ±100 for the full control effect
Shiga inhibitor: Shiga toxin inhibition; Vero cells, Shiga toxin protein synthesis inhibition reporter; inhibition, % at 38.7 µM; 290,000 compounds, 9.2% hits; in the data active = inhibition mostly above about 28%, no sharp cut-off; inactive = mostly below about 43%; also: 0% is about no effect
CHX counter: affects cycloheximide protein synthesis inhibition readout, counter-screen; cell reporter, cycloheximide protein synthesis inhibition counterscreen; max response, %; 300,000 compounds, 12% hits; AID 2314; in the data active = max response mostly above about 13%, no sharp cut-off; inactive = mostly below about 14%; also: read at 38.3 µM for the half of the compounds with a filed dose; 0% is about no effect
The depositor's hits bear a star; [ ] = another dose, or the depositor's remark.

`O=C(NCCc1ccccc1)C(=O)NCC(c1cccnc1)N1CCN(c2ccc(F)cc2)CC1` (stereo not drawn) gave VACV Venus inh inconclusive, VACV mCherry inh -29% and LASV entry inh inconclusive.
Screening c1ccc2c(c1)-c1ccccc1C2N1CCOCC1 returned VACV Venus inh 1%, VACV mCherry inh -10%, LASV entry inh 25%[46.1 µM] and Marburg entry inh 1%[46.1 µM].
Screening C=CC[C@H](CC(=O)OC(C)(C)C)C(=O)OC[C@@H]1CCCN1C(=O)[C@@H](CC=C)CC(=O)N[C@H](CO)Cc1ccccc1 returned VACV Venus inh -7% and VACV mCherry inh inactive.
For CCc1cccc(CC)c1NC(=O)CSc1nnc(CCC(=O)O)c(=O)[nH]1 the results were VACV Venus inh -11%, VACV mCherry inh -1%, LASV entry inh 10%, Marburg entry inh 16%[46.1 µM], Shiga inhibitor -3 and CHX counter 6.
Screening COc1cccc(NC(=O)COC(=O)c2c3c(nc4ccccc24)CCC(C)C3)c1 (stereo not drawn) returned LASV entry inh 18µM*, Marburg entry inh 7.3µM*, Shiga inhibitor -6 and CHX counter 22.
For COC(=O)c1ccc(N/C(=N/S(=O)(=O)c2ccccc2)c2ccccc2)cc1 the results were VACV Venus inh -2%, VACV mCherry inh inactive, LASV entry inh -13%, Marburg entry inh -20%, Shiga inhibitor 2 and CHX counter 2.
CSc1ccc(C2N=C(c3ccccc3)NO2)cc1 (stereo not drawn) was read as VACV Venus inh 1%, VACV mCherry inh inconclusive, LASV entry inh 6%[46.1 µM], Marburg entry inh inconclusive, Shiga inhibitor 114* and CHX counter 41*.
O=C(Nc1ccc(Cc2ccc(NC(=O)C3CC3)cc2)cc1)C1CC1 was read as LASV entry inh inconclusive, Marburg entry inh inconclusive, Shiga inhibitor -9 and CHX counter 1.
For COC(=O)c1cnc2ccccc2n1 the results were VACV Venus inh -5%, VACV mCherry inh -6%, LASV entry inh -10%, Marburg entry inh 22%, Shiga inhibitor 29 and CHX counter 16*.
For CCOc1cccc2cc(-c3csc(NC(=O)CCC(=O)NCCN4CCCCC4C)n3)c(=O)oc12 (stereo not drawn) the results were VACV Venus inh inconclusive, VACV mCherry inh 11µM*, LASV entry inh inconclusive, Marburg entry inh inconclusive, Shiga inhibitor 76 and CHX counter 40*.
`O=C(CSc1nnc(-c2ccccc2)c(-c2ccccc2)n1)Nc1ncc(Cl)cc1Cl` gave VACV Venus inh -7%, VACV mCherry inh -10%, LASV entry inh 10%, Marburg entry inh 3%, Shiga inhibitor 34* and CHX counter 18*.
`O=C(c1cccc(Cl)c1)N1CCC(=O)N(C(COCc2cccc(Cl)c2)Cc2ccccc2)CC1` (stereo not drawn) gave VACV Venus inh -28%, VACV mCherry inh 0%, LASV entry inh 15µM*, Marburg entry inh -17%, Shiga inhibitor -11 and CHX counter -4.
Screening COC1=C(C2C(OC)CCC3CCCCC32)C2=C(CCCC2)CC1 (stereo not drawn) returned Marburg entry inh 6%[14.2 µM].
COc1cccc([C@@H]2Oc3ccc(OC)cc3C(=O)[C@H]2OC(=O)Nc2cc(OC)c(OC)c(OC)c2)c1 was read as VACV Venus inh inconclusive, VACV mCherry inh 0%, LASV entry inh -13%, Marburg entry inh 13%[14.2 µM], Shiga inhibitor 45* and CHX counter 11*.
CCCSc1nc2c(cnn2-c2ccc(C)cc2)c(=O)[nH]1 was read as VACV Venus inh 28µM*, VACV mCherry inh inconclusive, LASV entry inh 3%, Marburg entry inh 3%, Shiga inhibitor -3 and CHX counter -3.
Screening CCOC(=O)c1cnc2c(c(C)nn2CC)c1NC1CC1 returned VACV Venus inh -14%, VACV mCherry inh -16%, LASV entry inh -11%, Marburg entry inh 0%[46.1 µM], Shiga inhibitor -7 and CHX counter 11.
Cc1cc(Nc2ccc(N(C)C)cc2)n2ncnc2n1 was read as VACV Venus inh -7%, VACV mCherry inh -10%, LASV entry inh -7%[46.1 µM], Marburg entry inh -1%[46.1 µM], Shiga inhibitor 98* and CHX counter 44*.
For COc1ccc(NC(=S)N2CCc3ccccc3C2)cc1OC the results were VACV Venus inh -12%, VACV mCherry inh -7%, Shiga inhibitor 49* and CHX counter 10.
Screening Fc1cccc(Cl)c1Cn1nnc(-c2ccc3c(c2)OCO3)n1 returned VACV Venus inh -11%, VACV mCherry inh -8%, LASV entry inh inconclusive, Marburg entry inh 23%, Shiga inhibitor 146* and CHX counter 62*.
For Cc1ccc(/C=C/C(=O)Nc2ccc(Oc3ccccc3)cc2)o1 the results were VACV Venus inh inconclusive, VACV mCherry inh inconclusive, LASV entry inh -17%, Marburg entry inh inconclusive, Shiga inhibitor 54 and CHX counter 26*.
Screening CC(C)(C)Nc1nc(OCC(F)(F)F)nc(OCC(F)(F)F)n1 returned VACV Venus inh -6%, VACV mCherry inh -16%, LASV entry inh 0%, Marburg entry inh -7%, Shiga inhibitor 31* and CHX counter 13*.
COc1ccc(-n2nc(C(=O)Nc3ccc(C)cn3)c3c4ccccc4n(C)c3c2=O)cc1 was read as VACV Venus inh 6%, VACV mCherry inh 6%, LASV entry inh inconclusive and Marburg entry inh -2%[46.1 µM].
For N#CC(C#N)=NNc1ccc(-n2ccc(C(F)(F)F)n2)cc1 the results were VACV Venus inh inconclusive, VACV mCherry inh inconclusive, LASV entry inh inconclusive, Marburg entry inh 3.2µM*, Shiga inhibitor 42 and CHX counter 16*.
For COc1ccc(/C(=N/Nc2ncnc3ccccc23)C(=O)O)cc1 the results were VACV Venus inh -26%, VACV mCherry inh 10µM*, LASV entry inh inconclusive, Marburg entry inh -14%[46.1 µM], Shiga inhibitor 89* and CHX counter 47*.
Screening CCOC(=O)N(C(=O)c1ccccc1)c1ccccc1 returned VACV Venus inh -9% and VACV mCherry inh -15%.
Screening COc1cc2c(cc1OC)n(CC(=O)Nc1ccccc1)c(=O)n1nc(-c3ccccc3)nc21 returned VACV Venus inh -10%, VACV mCherry inh -12%, LASV entry inh -5%[46.1 µM] and Marburg entry inh 18%[46.1 µM].
`Nc1nc2ncn(COCCO)c2c(=O)[nH]1` gave VACV Venus inh 2% and VACV mCherry inh 3%.
For Cc1cccnc1-c1cccc2c1OC(CNC(=O)C1CCCc3c1[nH]c1ccccc31)C2 (stereo not drawn) the results were VACV Venus inh -21% and VACV mCherry inh -6%.
For COC(=O)c1ccc(Cl)cc1NC(=O)N(C)CCc1c(C)nn(C)c1C the results were VACV Venus inh -8%, VACV mCherry inh -11% and LASV entry inh -8%[46.1 µM].
Nc1c(C(=O)O)sc2nc3c(cc12)CCCC3 was read as Shiga inhibitor 4 and CHX counter -1.
Screening Cc1ccn2cc(C(=O)Nc3ccc4c(c3)OCCO4)nc2c1 returned VACV Venus inh -5%, VACV mCherry inh -2%, LASV entry inh inconclusive, Marburg entry inh inconclusive, Shiga inhibitor 60* and CHX counter 40*.
For Cc1cccc(C)c1N1C(=O)[C@@H]2[C@H](ON(c3ccccc3)[C@H]2c2ccncc2)C1=O the results were Marburg entry inh -1%.
Screening CCOc1cc(NC(=S)NCC2CCCO2)c(OCC)cc1NC(=O)c1cccc(C)c1 (stereo not drawn) returned LASV entry inh inconclusive, Marburg entry inh 1.6µM*, Shiga inhibitor -9 and CHX counter -3.
For O=C(Cc1c(F)cccc1Cl)Nc1ccccn1 the results were VACV Venus inh -5%, VACV mCherry inh -15%, LASV entry inh 18%, Marburg entry inh 3%, Shiga inhibitor 37* and CHX counter 10.
For COc1cccc(CN2C(=O)CN(C3CCCCC3)C(=O)C2c2ccc(OC)c(OC)c2)c1 (stereo not drawn) the results were VACV Venus inh -3%, VACV mCherry inh -6% and LASV entry inh inconclusive.
